Values joined by “and” are separate entries in the source; they are usually repeats but may differ in a detail not shown here. Equal values may be shown once. Records with an inconclusive call do not appear. Active and inactive are the calls of the source. Unless noted, calls follow the shape of the dose curve; as a rule, active = well fitted curve in the direction sought with a large enough effect; inconclusive = small, poorly fitted or top-dose-only effect, or another doubt; inactive = no such curve, though single readings can be large; an effect the other way counts as inactive or inconclusive.
Tests used:
[1] = molecular target: ATP-dependent 6-phosphofructokinase (Trypanosoma brucei brucei) (UniProt O15648); experiment: qHTS Validation Assay to Find Inhibitors of T. brucei phosphofructokinase (AID 485368)
Chain of ATP-dependent 6-phosphofructokinase (Trypanosoma brucei brucei) (O15648 whole entry, looked up): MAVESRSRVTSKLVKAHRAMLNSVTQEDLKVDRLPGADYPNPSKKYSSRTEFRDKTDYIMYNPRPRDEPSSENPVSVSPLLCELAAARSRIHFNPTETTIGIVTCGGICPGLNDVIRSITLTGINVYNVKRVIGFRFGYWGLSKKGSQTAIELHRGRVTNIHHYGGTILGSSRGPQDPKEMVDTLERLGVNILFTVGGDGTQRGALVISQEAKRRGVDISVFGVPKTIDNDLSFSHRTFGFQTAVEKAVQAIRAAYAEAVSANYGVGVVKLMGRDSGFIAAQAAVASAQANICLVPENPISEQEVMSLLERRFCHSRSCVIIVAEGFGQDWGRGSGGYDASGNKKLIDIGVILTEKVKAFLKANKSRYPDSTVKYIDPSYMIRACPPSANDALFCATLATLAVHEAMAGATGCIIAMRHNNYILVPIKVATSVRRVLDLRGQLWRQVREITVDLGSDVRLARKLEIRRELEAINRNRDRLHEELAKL
Method in brief: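 Inhibition derived from concentration-response curves of luminescence, ranked by r2, response size and curve class; the underlying reaction used 1.25 nM PFK, 0.1 mM ATP and 0.5 mM F6P, 45 min, room temperature.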

[2] = Quantitative high throughput screen for delayed death inhibitors of the malarial parasite plastid, 96 hour incubation (AID 488745); also: nearly all actives have a fitted effect of over 70% in size; also: potency is read from the fitted curve at half-maximal effect
Method in brief: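 Two-generation (96 h) exposure of luciferase-reporter P. falciparum in erythrocytes, 2% hematocrit, 0.1% parasitemia final, 37 C, 5% CO2, RPMI 1640 with 0.5% Albumax. Growth inhibition scored by reduced luminescence.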

[3] = molecular target: Thioredoxin reductase 1, cytoplasmic (Rattus norvegicus) (UniProt O89049); experiment: qHTS Assay for Substrates of Mammalian Selenoprotein Thioredoxin Reductase 1 (TrxR1) (AID 488772);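 also: series mostly up to about 57 µM; 0% is about no effect; a drop in NADPH fluorescence below the no-compound background marks a TrxR1 substrate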
Method in brief: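 In this dual-purpose format, potential substrates are identified from the first fluorescence read after selenite addition, not from the 8-minute delta. Rat enzyme is preincubated with NADPH and then with compound at ~22 deg C.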

[4] = molecular target: Thioredoxin reductase 1, cytoplasmic (Rattus norvegicus) (UniProt O89049); experiment: qHTS Assay for Inhibitors of Mammalian Selenoprotein Thioredoxin Reductase 1 (TrxR1) (AID 488773); conditions: Potency: inhibition;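 also: drop in NADPH fluorescence over an 8 min run after selenite addition; series mostly up to about 57 µM; % is scaled to controls: 0 for no effect and ±100 for the full control effect; nearly all actives have a fitted effect of over 40% in size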
Method in brief: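 Inhibition is scored from the loss of NADPH fluorescence between first and last reads of an 8-min kinetic run. Selenite (400 uM) was the substrate, added after 15 min compound preincubation at room temperature.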

[5] = molecular target: M-phase phosphoprotein 8 (Homo sapiens) (UniProt Q99549); experiment: qHTS Validation Assay for Inhibitors for MPP8 Chromodomain Interactions with Methylated Histone Tails (AID 488949);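 also: AlphaScreen signal from MPP8 chromodomain bound to biotinylated H3K9me3 peptide; top concentration of the series differs between compounds; % is scaled to controls: 0 for no effect and ±100 for the full control effect; nearly all actives have a fitted effect of over 55% in size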
Chain of M-phase phosphoprotein 8 (Homo sapiens) (Q99549 whole entry, looked up): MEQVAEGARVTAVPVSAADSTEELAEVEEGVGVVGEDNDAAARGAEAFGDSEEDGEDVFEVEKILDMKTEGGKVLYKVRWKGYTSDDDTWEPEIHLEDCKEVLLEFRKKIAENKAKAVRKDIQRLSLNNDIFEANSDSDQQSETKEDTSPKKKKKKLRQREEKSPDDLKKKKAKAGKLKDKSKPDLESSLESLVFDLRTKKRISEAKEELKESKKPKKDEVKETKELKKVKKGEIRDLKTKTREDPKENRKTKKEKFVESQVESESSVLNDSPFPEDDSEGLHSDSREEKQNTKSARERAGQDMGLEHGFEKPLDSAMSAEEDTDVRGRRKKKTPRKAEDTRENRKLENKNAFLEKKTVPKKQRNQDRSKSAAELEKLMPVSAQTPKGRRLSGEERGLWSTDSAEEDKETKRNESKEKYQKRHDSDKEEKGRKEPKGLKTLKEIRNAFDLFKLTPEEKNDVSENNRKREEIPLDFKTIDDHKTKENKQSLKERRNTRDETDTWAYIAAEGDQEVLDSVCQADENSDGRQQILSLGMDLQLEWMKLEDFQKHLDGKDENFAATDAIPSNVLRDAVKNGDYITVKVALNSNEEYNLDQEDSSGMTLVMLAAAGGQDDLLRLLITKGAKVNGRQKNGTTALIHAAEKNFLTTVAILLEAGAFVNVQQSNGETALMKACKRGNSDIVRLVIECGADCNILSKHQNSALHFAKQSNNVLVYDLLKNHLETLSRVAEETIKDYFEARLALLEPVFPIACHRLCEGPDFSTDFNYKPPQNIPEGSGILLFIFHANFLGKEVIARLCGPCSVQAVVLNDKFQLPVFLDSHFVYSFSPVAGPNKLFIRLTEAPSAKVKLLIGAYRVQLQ
Method in brief: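 Disruption of the preformed MPP8–trimethyl-H3K9 peptide complex (both 50 nM, 30 min, RT) is measured after 30 min compound exposure, using AlphaScreen proximity beads; aurintricarboxylic acid titration serves as plate control.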

[6] = molecular target: Chromobox protein homolog 1 (Homo sapiens) (UniProt P83916); experiment: qHTS Validation Assay for Inhibitors of HP1-beta Chromodomain Interactions with Methylated Histone Tails (AID 488953); also: nearly all actives have a fitted effect of over 50% in size; also: potency is read from the fitted curve at half-maximal effect
Chain of Chromobox protein homolog 1 (Homo sapiens) (P83916 whole entry, looked up): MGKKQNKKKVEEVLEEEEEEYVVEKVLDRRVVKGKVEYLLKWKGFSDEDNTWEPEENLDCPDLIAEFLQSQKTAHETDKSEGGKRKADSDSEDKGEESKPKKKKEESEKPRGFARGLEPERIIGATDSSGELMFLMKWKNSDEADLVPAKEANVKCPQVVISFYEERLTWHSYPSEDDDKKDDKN
Method in brief: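 Compounds pinned into a preassembled complex of HP1-beta and trimethyl-K9 histone H3(1-18) biotin peptide (50 nM each; PBS pH 7.4, 0.01% Tween-20). After 30 min, bead-based AlphaScreen detection followed.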

[7] = molecular target: Methanococcus maripaludis chaperonin (MmCpn) (UniProt Q6LX38); experiment: High-Throughput Screening for Modulators of Cytosolic Chaperonin Activity: MmCpn Primary Screen (AID 488978);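 also: 50 nM MmCpn enzyme hydrolysing 30 µM ATP at 37 °C; 0% is about no effect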
Method in brief: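 Measures ATPase turnover of the M. maripaludis chaperonin (50 nM final) against 30 uM ATP over 10 min at 37C, with compound added 5 min beforehand at room temperature. ADP is quantified by HTRF immunodetection.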

[8] = molecular target: Transient receptor potential cation channel subfamily V member 1 (Homo sapiens) (UniProt Q8NER1); experiment: HTS Assay for Compounds that Act as Enhancers of the Vanilloid Receptor 1 (AID 488979); also: 0% is about no effect
Chain of Transient receptor potential cation channel subfamily V member 1 (Homo sapiens) (Q8NER1 whole entry, looked up): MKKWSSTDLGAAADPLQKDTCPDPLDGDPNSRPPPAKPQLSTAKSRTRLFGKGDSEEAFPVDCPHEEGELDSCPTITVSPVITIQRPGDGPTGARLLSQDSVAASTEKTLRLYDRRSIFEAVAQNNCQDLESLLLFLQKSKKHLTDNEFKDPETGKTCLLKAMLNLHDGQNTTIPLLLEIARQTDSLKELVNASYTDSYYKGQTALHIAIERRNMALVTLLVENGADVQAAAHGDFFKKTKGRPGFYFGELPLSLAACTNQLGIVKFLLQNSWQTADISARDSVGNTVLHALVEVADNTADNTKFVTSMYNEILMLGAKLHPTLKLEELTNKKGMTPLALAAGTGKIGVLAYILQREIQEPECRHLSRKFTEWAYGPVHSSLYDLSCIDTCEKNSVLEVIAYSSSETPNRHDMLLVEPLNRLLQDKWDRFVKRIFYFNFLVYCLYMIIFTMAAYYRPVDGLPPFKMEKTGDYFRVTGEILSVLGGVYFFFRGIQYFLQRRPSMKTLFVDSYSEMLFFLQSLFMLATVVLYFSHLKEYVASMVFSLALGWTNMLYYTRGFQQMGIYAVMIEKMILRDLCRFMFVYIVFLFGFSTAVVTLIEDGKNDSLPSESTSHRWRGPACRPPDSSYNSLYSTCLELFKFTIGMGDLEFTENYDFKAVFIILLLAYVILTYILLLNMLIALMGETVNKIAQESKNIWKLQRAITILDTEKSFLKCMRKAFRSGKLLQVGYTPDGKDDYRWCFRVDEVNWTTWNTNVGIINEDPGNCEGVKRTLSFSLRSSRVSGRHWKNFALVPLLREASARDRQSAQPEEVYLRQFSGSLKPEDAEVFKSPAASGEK
Method in brief: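 Calcium influx kinetics via Fluo-8 (480/520 nm) in TRPV1-expressing cells, 2000/well cultured overnight at 35.5C. Compound-alone read 3 min (agonist phase), followed by EC20 capsaicin challenge for 2 min (enhancer phase).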

[9] = molecular target: Thyrotropin receptor (Homo sapiens) (UniProt P16473); experiment: qHTS Assay for Antagonists of the Thyroid Stimulating Hormone Receptor (AID 488980); also: series mostly up to about 58 µM; 0% is about no effect
Method in brief: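 Cells expressing human TSHR (HEK293) are dispensed in HBSS/HEPES containing 70 uM RO 20-1724, compound is added, then TSH at EC80 (4 nM final). Antibody in lysis buffer follows, 30 minutes at room temperature before HTRF detection.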

[10] = molecular target: D(1A) dopamine receptor (Homo sapiens) (UniProt P21728); experiment: HTS Assay for Allosteric Agonists of the Human D1 Dopamine Receptor: Primary Screen for Agonists (AID 488981); also: potency is read from the fitted curve at half-maximal effect; as to activation: 0% is about no effect
Chain of D(1A) dopamine receptor (Homo sapiens) (P21728 whole entry, looked up): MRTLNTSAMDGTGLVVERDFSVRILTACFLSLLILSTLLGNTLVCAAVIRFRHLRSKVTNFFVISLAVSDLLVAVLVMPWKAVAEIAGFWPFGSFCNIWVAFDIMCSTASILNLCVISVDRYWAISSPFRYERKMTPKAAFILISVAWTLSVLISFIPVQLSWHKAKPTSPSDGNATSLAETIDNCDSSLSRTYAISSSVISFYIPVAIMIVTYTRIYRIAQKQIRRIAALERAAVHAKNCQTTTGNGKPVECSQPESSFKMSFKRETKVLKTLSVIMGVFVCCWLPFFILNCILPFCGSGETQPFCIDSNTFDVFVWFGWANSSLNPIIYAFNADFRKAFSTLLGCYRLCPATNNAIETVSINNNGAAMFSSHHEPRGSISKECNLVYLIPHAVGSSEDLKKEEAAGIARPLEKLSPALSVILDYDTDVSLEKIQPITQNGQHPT
Method in brief: (§1)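 Calcium flux in an inducible, force-coupled HEK293 Trex D1 line (overnight at 30 C): agonist mode is the 180 s kinetic read after compound; potentiator mode is the following 180 s read after dopamine at EC20.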

[11] = molecular target: D(1A) dopamine receptor (Homo sapiens) (UniProt P21728); experiment: HTS Assay for Allosteric Agonists of the Human D1 Dopamine Receptor: Primary Screen for Potentiators (AID 488982); also: 0% is about no effect
Method in brief: as §1

[12] = molecular target: D(1A) dopamine receptor (Homo sapiens) (UniProt P21728); experiment: HTS Assay for Allosteric Agonists of the Human D1 Dopamine Receptor: Primary Screen for Antagonists (AID 488983);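 also: calcium flux response to an EC80 dopamine challenge measured with no-wash dye; % is scaled to controls: 0 for no effect and ±100 for the full control effect; nearly all actives have a fitted effect of over 65% in size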
Method in brief: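 In this primary screen, compounds are applied to calcium-dye-loaded HEK293 T-REx cells with force-coupled D1 expression induced overnight at 30 C. An EC80 of dopamine follows the 180 s compound phase, and calcium is monitored for a further 180 s.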

[13] = Validation screen for small molecules that induce genotoxicity in human embryonic kidney (HEK293T) cells expressing luciferase-tagged ELG1 (AID 493106); also: potency is read from the fitted curve at half-maximal effect
Method in brief: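 In this validation screen, increased ELG1-luciferase signal flags compounds causing genetic stress. HEK293T reporter cells are treated 16 hr (37 °C, 5% CO2), developed with ONE-Glo for 30 min at room temperature, and imaged on a CCD-based reader.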

[14] = molecular target: ATPase family AAA domain-containing protein 5 (Homo sapiens) (UniProt Q96QE3); experiment: Validation screen for small molecules that inhibit ELG1-dependent DNA repair in human embryonic kidney (HEK293T) cells expressing luciferase-tagged ELG1 (AID 493107);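 also: cells co-treated with the DNA-damaging agent 5-fluorouridine alongside compound; series mostly up to about 46 µM; % is scaled to controls: 0 for no effect and ±100 for the full control effect; inhibitors lower the ELG1-luciferase luminescence signal; nearly all actives have a fitted effect of over 70% in size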
Chain of ATPase family AAA domain-containing protein 5 (Homo sapiens) (Q96QE3 whole entry, looked up, the tested form may be a part): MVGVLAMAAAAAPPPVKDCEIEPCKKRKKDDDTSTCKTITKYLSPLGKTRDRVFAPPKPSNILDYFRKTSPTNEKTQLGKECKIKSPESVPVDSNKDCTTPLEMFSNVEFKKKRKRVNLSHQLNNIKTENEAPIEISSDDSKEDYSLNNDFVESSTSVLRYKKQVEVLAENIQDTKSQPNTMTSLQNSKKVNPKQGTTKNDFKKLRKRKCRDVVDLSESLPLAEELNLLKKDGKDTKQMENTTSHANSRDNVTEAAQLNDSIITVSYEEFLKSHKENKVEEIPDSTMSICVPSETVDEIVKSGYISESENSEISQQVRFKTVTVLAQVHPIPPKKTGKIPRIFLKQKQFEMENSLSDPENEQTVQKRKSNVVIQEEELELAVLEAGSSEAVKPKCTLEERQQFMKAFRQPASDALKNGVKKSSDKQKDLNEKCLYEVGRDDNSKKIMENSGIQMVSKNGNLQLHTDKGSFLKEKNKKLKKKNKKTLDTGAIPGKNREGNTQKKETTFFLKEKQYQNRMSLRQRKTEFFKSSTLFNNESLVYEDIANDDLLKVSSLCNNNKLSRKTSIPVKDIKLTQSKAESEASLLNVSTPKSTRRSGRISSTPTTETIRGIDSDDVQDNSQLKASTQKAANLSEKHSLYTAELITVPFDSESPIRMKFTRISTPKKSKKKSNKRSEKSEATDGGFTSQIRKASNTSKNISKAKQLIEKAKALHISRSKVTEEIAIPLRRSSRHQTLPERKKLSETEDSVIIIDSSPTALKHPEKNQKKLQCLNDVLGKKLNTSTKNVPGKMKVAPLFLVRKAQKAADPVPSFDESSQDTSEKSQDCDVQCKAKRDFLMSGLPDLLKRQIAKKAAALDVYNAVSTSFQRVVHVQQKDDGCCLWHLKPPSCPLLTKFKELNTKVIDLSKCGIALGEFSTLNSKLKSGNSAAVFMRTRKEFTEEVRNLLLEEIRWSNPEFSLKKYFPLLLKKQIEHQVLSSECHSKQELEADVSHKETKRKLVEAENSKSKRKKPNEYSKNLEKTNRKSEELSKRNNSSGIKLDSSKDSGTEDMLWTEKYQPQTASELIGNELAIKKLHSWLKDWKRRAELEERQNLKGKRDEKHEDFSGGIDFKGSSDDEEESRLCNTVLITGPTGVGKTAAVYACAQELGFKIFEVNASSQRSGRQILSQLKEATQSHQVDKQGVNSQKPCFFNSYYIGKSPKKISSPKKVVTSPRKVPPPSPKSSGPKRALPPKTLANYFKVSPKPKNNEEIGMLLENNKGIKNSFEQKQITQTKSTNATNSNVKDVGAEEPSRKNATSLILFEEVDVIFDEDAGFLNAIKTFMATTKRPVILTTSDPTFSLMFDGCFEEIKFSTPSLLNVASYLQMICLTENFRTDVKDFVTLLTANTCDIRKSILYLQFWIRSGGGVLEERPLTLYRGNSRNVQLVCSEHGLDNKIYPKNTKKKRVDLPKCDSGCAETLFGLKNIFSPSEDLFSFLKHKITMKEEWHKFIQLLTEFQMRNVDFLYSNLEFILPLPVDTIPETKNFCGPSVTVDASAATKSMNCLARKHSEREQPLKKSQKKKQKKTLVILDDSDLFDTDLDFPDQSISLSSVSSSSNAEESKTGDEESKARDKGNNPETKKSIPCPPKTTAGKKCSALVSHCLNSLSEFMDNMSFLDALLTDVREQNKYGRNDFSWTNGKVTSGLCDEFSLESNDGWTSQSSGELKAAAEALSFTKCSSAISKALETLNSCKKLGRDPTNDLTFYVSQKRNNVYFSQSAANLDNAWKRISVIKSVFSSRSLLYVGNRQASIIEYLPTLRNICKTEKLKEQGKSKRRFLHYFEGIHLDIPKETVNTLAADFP
Method in brief: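 Compounds reducing 5-fluorouridine-driven ELG1-luciferase signal in HEK293T cells were scored; exposure lasted 16 hr at 37 °C with luminescence detected via ONE-Glo.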

[15] = molecular target: Thyrotropin-releasing hormone receptor (Homo sapiens) (UniProt P34981); experiment: qHTS for Small Molecule Agonists and Allosteric Enhancers of Human TRH Receptor: Validation Screen for Agonists (AID 493127;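 active = calcium activation more than 3 SD above the typical response in the agonist read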;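 also: intracellular calcium rise by fluo-8 fluorescence before TRH EC20 addition; 0% is about no effect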); conditions: TRH receptor agonist cell assay; at 2 µM; hits give high values
Chain of Thyrotropin-releasing hormone receptor (Homo sapiens) (P34981 whole entry, looked up): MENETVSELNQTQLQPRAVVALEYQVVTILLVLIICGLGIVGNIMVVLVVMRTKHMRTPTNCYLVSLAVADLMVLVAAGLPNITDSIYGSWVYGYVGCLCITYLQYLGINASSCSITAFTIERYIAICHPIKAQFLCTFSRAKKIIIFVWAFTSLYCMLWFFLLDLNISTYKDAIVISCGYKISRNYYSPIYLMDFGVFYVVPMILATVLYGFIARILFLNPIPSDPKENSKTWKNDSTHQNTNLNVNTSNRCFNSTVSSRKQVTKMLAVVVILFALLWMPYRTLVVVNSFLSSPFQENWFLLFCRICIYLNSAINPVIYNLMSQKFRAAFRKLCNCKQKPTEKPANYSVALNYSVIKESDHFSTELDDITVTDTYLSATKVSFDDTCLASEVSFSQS
Method in brief: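 Kinetic fluorescence assay of agonist-induced calcium release: overnight-plated TRHR cells, room-temperature fluo-8 loading, baseline then compound addition with per-second reads.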

[16] = Quantitative high throughput screen for delayed death inhibitors of the malarial parasite plastid, 48 hour incubation (AID 488752); also: nearly all actives have a fitted effect of over 65% in size; also: potency is read from the fitted curve at half-maximal effect
Method in brief: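 Cultures: infected erythrocytes at final 2% hematocrit and 0.1% parasitemia in Albumax-supplemented RPMI. Parasites express integrated firefly luciferase. Incubation with compound lasts 48 h before luminescent detection of remaining reporter activity.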

[17] = molecular target: Flap endonuclease 1 (Homo sapiens) (UniProt P39748); experiment: qHTS Validation Assay for the Inhibitors of Human Flap endonuclease 1 (FEN1) (AID 488816); also: % is scaled to controls: 0 for no effect and ±100 for the full control effect
Method in brief: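 qHTS format: compounds and 10 nM FEN1 incubated 15 min at room temperature before adding 50 nM substrate. Cleavage followed by reads at 0 and 15 min; normalized data fitted to a four-parameter Hill curve.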

[18] = molecular target: ATP-dependent 6-phosphofructokinase (Trypanosoma brucei brucei) (UniProt O15648); experiment: qHTS Assay to Find Inhibitors of T. brucei phosphofructokinase: hit validation (AID 492961);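 also: luminescence reports ADP formed as PFK phosphorylates fructose-6-phosphate with ATP; series mostly up to about 51 µM; % is scaled to controls: 0 for no effect and ±100 for the full control effect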
Method in brief: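 In this biochemical qHTS validation, titrated compounds were tested against 1.25 nM PFK with 0.1 mM ATP and 0.5 mM F6P. Percent activity came from controls lacking or containing enzyme.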

[19] = molecular target: Tyrosyl-DNA phosphodiesterase 1 (Homo sapiens) (UniProt Q9NUW8); experiment: Confirmation Assay for Inhibitors of Tyrosyl-DNA Phosphodiesterase (TDP1) (AID 489007); conditions: recombinant human TDP1 enzymatic activity, dose-response; also: potency is read from the fitted curve at half-maximal effect; nearly all actives have a fitted effect of over 40% in size
Method in brief: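 Loss of AlphaScreen signal reports Tdp1 cleavage of a dual-labelled DNA substrate. Conditions: 1 nM E. coli-derived enzyme, 15 nM substrate, 15 min compound preincubation, 5 min reaction, 10 min bead incubation, all at room temperature.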

COc1ccc2c(c1)c(CC(=O)O)c(C)n2Cc1ccc(Cl)cc1
inactive: Potency [1] | outcome [3] | Potency [4] | Potency [5] | outcome [7] | outcome [8] | outcome [9] | Potency [10] | Potency [11] | Potency [12] | Potency [13] | Potency [14] | activation [15] -0.188%
active: Potency [2] 10400 nM | Potency [6] 6.7 nM

CCC1(O)CC2CN(CCc3c([nH]c4ccccc34)[C@@](C(=O)OC)(c3cc4c(cc3OC)N(C=O)C3[C@]45CCN4CC=C[C@@](CC)([C@@H](OC(C)=O)[C@]3(O)C(=O)OC)[C@H]45)C2)C1 (stereo partly specified)
inactive: outcome [3] | Potency [4] | Potency [17] | Potency [5] | outcome [7] | outcome [9] | Potency [10] | Potency [11] | Potency [12] | activation [15] 0.188%
active: Potency [2] 117 nM | Potency [16] 131 nM | Potency [13] 920 nM

O=C(O)C1=CCCNC1
inactive: Potency [2] | Potency [16] | outcome [3] | Potency [4] | Potency [17] | Potency [5] | outcome [7] | outcome [8] | outcome [9] | Potency [10] | Potency [12] | Potency [13] | Potency [14] | activation [15] 0.875%

CN1CCc2cc(Cl)c(O)cc2[C@@H](c2ccccc2)C1
inactive: Potency [1] | outcome [3] | Potency [4] | Potency [17] | Potency [5] | Potency [6] | outcome [7] | Potency [10] | Potency [11] | Potency [13] | Potency [14]

Nc1ccc2c3c(cccc13)C(=O)NC2=O
active: Potency [10] 11200 nM | activation [15] 87.4%
inactive: Potency [2] | Potency [16] | outcome [3] | Potency [4] | Potency [5] | Potency [6] | outcome [7] | outcome [9] | Potency [14]

Cn1cc(C(F)(F)F)nc1-c1ccc(OCC(O)CNCCOc2ccc(O)c(C(N)=O)c2)cc1 (stereo unspecified)
inactive: outcome [3] | Potency [4] | Potency [5] | Potency [6] | outcome [7] | outcome [9] | Potency [10] | Potency [11] | Potency [12] | Potency [13] | Potency [14] | activation [15] 1.5%

S=C(S)N1CCCC1
inactive: outcome [3] | Potency [4] | Potency [17] | outcome [7] | outcome [8] | outcome [9] | Potency [10] | Potency [11] | Potency [12] | Potency [14] | activation [15] -0.188%

O=C(O)C1=CCNCC1
inactive: Potency [2] | Potency [16] | outcome [3] | Potency [4] | Potency [17] | Potency [5] | Potency [6] | outcome [7] | outcome [8] | outcome [9] | Potency [10] | Potency [12] | Potency [13] | Potency [14]

CNc1cc(NS(=O)(=O)c2ccc(N)cc2)nc(NC)n1
inactive: Potency [2] | Potency [16] | outcome [3] | Potency [4] | Potency [5] | outcome [7] | outcome [9] | Potency [10] | Potency [11] | Potency [12] | Potency [13] | activation [15] 0.25%

CC(C)NC[C@H](O)COc1ccc(CC(N)=O)cc1
inactive: Potency [1] | Potency [2] | Potency [16] | outcome [3] | Potency [4] | Potency [6] | outcome [7] | outcome [8] | outcome [9] | Potency [10] | Potency [11] | outcome [18] | Potency [13] | Potency [14] | activation [15] 0.25% and -0.125%

Cc1ccc2c(c1)C(N1CCN(C)CC1)=Nc1cccnc1N2
inactive: Potency [1] | Potency [2] | Potency [16] | outcome [3] | Potency [4] | Potency [17] | Potency [5] | outcome [7] | outcome [8] | outcome [9] | Potency [10] | Potency [11] | Potency [13] | activation [15] -0.312%

CC1CCN(CC[C@H]2CCCN2S(=O)(=O)c2cccc(O)c2)CC1
inactive: Potency [2] | Potency [16] | outcome [3] | Potency [4] | Potency [17] | Potency [5] | Potency [6] | outcome [7] | outcome [8] | outcome [9] | Potency [10] | Potency [11] | Potency [12] | Potency [13] | Potency [14] | activation [15] 2.44%

C=CCN1CCc2cc(O)c(O)cc2C(c2ccccc2)C1 (stereo unspecified)
inactive: Potency [1] | outcome [3] | Potency [4] | Potency [17] | Potency [5] | outcome [7] | outcome [8] | outcome [9] | Potency [10] | Potency [11] | Potency [13] | Potency [14]

NC(=O)CC[C@H](N)C(=O)O
inactive: Potency [16] | outcome [3] | Potency [4] | Potency [17] | Potency [5] | Potency [6] | outcome [7] | outcome [8] | outcome [9] | Potency [10] | Potency [11] | Potency [12] | Potency [13] | Potency [14]

Cc1nc(N=Nc2ccc(S(=O)(=O)O)cc2S(=O)(=O)O)c(COP(=O)(O)O)c(C=O)c1O
inactive: Potency [2] | Potency [16] | outcome [3] | Potency [4] | Potency [17] | Potency [5] | Potency [6] | outcome [7] | outcome [8] | outcome [9] | Potency [10] | Potency [11] | Potency [12] | Potency [14] | activation [15] 0.938%
active: Potency [19] 7080 nM

O=C(O)/C(=C/c1c(C(=O)O)[nH]c2cc(Cl)cc(Cl)c12)c1ccccc1
inactive: outcome [3] | Potency [4] | Potency [17] | Potency [5] | outcome [7] | outcome [9] | Potency [10] | Potency [11] | Potency [13] | Potency [14] | activation [15] 1.12%

Reference: PubChem BioAssay (NCATS)
